Assay [1] can be described thus: STM_H9_OrnCyssISnorm_ratio: Stemina devTOX quickPredict H9 human embryonic stem cell (hESC)-based Assay for Ornithine (ORN):Cystine (CYSS) Ratio (AID 2283714). The essentials: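 H9 hESC, 72h, q24h re-dose; last-day media → acetonitrile deproteinization → UPLC-HRMS. ORN:CYSS ratio from isotope-normalized EIC areas, vs 0.1% DMSO; MTX references on each plate.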
Assay [2] in a line: Tanguay_ZF_120hpf_ActivityScore_legacy: (Legacy) Oregon State University Tanguay Lab 120 Hour Post-fertilization zebrafish Assay Score for Activity (AID 2283742).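 On AC50: dechorionated Tropical 5D wild-type zebrafish embryos held singly per well; static exposure from 6 hpf until 120 hpf at 28 °C.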 The essentials: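 In this whole-embryo screen, dechorionated zebrafish were exposed from 6 hpf until 120 hpf at 28C under a 0.64% DMSO vehicle. Developmental malformations and death were recorded by brightfield microscopy as binary endpoints.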

Assay [3] has as its system chicken Androgen Receptor (AR), gene 422165. Put plainly: ATG_chAR_XSP1: Attagene TRANS-FACTORIAL Multi-Species (XSP1) HepG2 Assay for chicken Androgen Receptor (AR) (AID 2283768). Summed up:
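Reporter mRNA read by RT-PCR with fluorescent labelling and capillary electrophoresis 24 h after chemical dosing of transiently transfected HepG2 cells. Chicken AR-Gal4 chimera, partially stimulated with 3 nM 6-alpha-fluorotestosterone; activity fitted upward relative to DMSO.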

For assay [4], the system named is frog Estrogen Receptor (ESR2), gene 100174814. The assay can be described thus: ATG_frER2_XSP1: Attagene TRANS-FACTORIAL Multi-Species (XSP1) HepG2 Assay for frog Estrogen Receptor (ESR2) (AID 2283774). The essentials:
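Multiplexed TRANS-format reporter assay in human hepatoma HepG2: chimeric nuclear receptor-Gal4 activity reported as mRNA induction at 24 h, detected by fluorescent RT-PCR products on capillary electrophoresis and fitted upward from DMSO baseline.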

Assay [5] in a line: ACEA_AR_agonist_AUC_viability: ACEA Biosciences xCELLigence Real-Time Cell Analysis on Androgen Receptor Agonism for Viability (AID 2283775).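 On AC50: viability read 80 hours after compound addition.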 Summed up: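 22Rv1 cells; impedance growth kinetics; 8-pt 1:4 dilutions from 100 uM top final, ≤0.5% DMSO; n = 2; 80 h read; AUC viability, loss-of-signal vs DMSO.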
Assay [6] is described as follows: ACEA_AR_antagonist_AUC_viability: ACEA Biosciences xCELLigence Real-Time Cell Analysis on Androgen Receptor Antagonism for Viability (AID 2283776).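 Further: 22Rv1 human prostate cancer cells growing on impedance electrode plates; area under impedance growth curve at 80 h after dosing as viability; hits lower the growth signal relative to DMSO meaning cytotoxicity.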 Summed up: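 22Rv1 prostate cells, continuous dosing up to 100 uM final (0.5% DMSO max), duplicate plates. Growth measured by impedance; AUC at 80 h, loss of signal vs DMSO.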
Assay [7] is described as follows: CEETOX_H295R_MTT_cell_viability: Viability Assessment in the CeeTox HT-H295R MTT Assay (AID 2283718; active means hit-call score of the fitted dose curve at least 0.9, where 1 is the maximum; inactive means score below 0.9). Summed up: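 H295R cells prestimulated 48 h with 10 uM forskolin, then exposed 48 h to test chemical (0.1% DMSO final). Viability by MTT (0.5 mg/ml, 4 h, 37 C), absorbance 570/650 nm; percent change versus DMSO, bidirectional fit.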
Assay [8] has as its target Luciferin 4-monooxygenase (Photinus pyralis) (UniProt P08659). Put plainly: CCTE_Simmons_QuantiLum_inhib_2: CCTE's Firefly Luciferase Inhibition Assay, Simmons Lab (AID 2283767). Summed up: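 Eight test concentrations, 5 nM up to 87.5 uM final, preincubated 30min at 37C in the dark with purified luciferase (0.5% DMSO final). Detection reagent (150uM D-luciferin, 147uM dATP, 75uM CoA, pH 7.8) injected per well before kinetic luminescence read; three replicates.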

The test system of assay [9] is zebrafish Estrogen Receptor (ESR2B), gene 317733. The assay can be described thus: ATG_zfER2b_XSP1: Attagene TRANS-FACTORIAL Multi-Species (XSP1) HepG2 Assay for zebrafish Estrogen Receptor (ESR2B) (AID 2283773). The essentials: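 Human hepatoma HepG2, transiently transfected with multi-reporter units; exogenous zebrafish ESR2B-Gal4 activity measured. Exposure 24 h alongside 3 nM 6-alpha-fluorotestosterone to partly stimulate AR.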

Assay [10] deals with zebrafish Androgen Receptor (AR), gene 100005148. The assay can be described thus: ATG_zfAR_XSP1: Attagene TRANS-FACTORIAL Multi-Species (XSP1) HepG2 Assay for zebrafish Androgen Receptor (AR) (AID 2283771). The essentials: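 Gain-of-signal versus DMSO was measured as reporter transcripts quantified by RT-PCR, fluorescent labelling and capillary electrophoresis after 24 h chemical exposure. The cells were HepG2 expressing a chimeric zebrafish AR-GAL4, co-stimulated with 3 nM 6-alpha-fluorotestosterone.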

For assay [11], the target named is zebrafish Estrogen Receptor (ESR1), esr1 (gene 259252) (UniProt P57717). Put plainly: ATG_zfER1_XSP1: Attagene TRANS-FACTORIAL Multi-Species (XSP1) HepG2 Assay for zebrafish Estrogen Receptor (ESR1) (AID 2283772). The essentials: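 Exogenous chimeric receptor-GAL4 activity is measured in transiently transfected human HepG2 liver cells after 24 h compound exposure. Reporter transcripts are detected by RT-PCR and fluorescent capillary electrophoresis, analysed for signal gain relative to DMSO.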

Values joined by “and” are separate entries in the source; they are usually repeats but may differ in a detail not shown here. Equal entries are not always repeated. Inconclusive results are not listed. The source holds several records for some structures; these can differ, active in one and inactive in another. Active and inactive are the calls of the source. How the source made its calls, unless noted: active means hit-call score of the fitted dose curve at least 0.9, where 1 is the maximum; inconclusive means response in the unintended direction; inactive means score below 0.9.

Chain of Luciferin 4-monooxygenase (Photinus pyralis) (P08659 whole entry, looked up): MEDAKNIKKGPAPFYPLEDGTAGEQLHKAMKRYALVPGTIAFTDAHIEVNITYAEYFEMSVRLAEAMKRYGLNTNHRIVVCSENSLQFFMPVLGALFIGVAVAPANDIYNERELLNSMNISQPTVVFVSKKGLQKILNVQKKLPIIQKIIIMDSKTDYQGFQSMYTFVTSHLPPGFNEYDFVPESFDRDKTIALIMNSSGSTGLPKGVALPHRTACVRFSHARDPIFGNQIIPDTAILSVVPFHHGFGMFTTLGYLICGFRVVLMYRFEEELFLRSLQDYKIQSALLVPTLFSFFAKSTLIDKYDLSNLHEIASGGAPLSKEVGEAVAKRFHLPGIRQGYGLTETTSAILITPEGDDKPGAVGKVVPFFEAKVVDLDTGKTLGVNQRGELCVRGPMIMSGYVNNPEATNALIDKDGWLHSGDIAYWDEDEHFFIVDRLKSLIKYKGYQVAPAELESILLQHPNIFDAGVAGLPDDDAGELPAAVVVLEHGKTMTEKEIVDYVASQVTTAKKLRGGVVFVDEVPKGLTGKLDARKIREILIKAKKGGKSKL
Chain of zebrafish Estrogen Receptor (ESR1), esr1 (gene 259252) (P57717 whole entry, looked up, the tested form may be a part): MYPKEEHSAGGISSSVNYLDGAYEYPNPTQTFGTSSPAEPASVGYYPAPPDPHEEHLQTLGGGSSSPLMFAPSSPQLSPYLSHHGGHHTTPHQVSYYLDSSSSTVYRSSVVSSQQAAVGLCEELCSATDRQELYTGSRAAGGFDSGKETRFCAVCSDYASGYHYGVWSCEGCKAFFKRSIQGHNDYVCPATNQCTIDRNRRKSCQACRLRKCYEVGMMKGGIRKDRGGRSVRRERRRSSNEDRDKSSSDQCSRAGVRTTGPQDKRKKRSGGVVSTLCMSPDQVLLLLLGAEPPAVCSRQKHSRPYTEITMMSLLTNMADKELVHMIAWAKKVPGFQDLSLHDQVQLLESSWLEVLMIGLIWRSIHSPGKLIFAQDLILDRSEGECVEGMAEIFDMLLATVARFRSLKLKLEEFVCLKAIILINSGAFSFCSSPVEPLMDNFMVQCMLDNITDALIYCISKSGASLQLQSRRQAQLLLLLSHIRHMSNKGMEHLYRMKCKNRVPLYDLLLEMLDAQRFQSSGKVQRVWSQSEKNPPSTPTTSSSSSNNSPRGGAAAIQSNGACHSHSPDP

One may read the AC50 as the concentration at which the activity in the assay is half-maximal. On to `CO/C=C(/C(=O)OC)c1ccccc1Oc1cc(Oc2ccccc2C#N)ncn1`, for which the result in assay [1], in [2], in assay [3] and in assay [4] was inactive. The concentration at half-maximal activity (AC50) was 9.41 µM (active) and 2.03 µM (active) in assay [2]; 46.7 µM (active) in [5]; 45.3 µM (active) in assay [6].

For the molecule `CCOP(=S)(OCC)SCn1c(=O)oc2cc(Cl)ccc21`, the outcome in [7], in [2] and in assay [8] was inactive. Further, the AC50 was 24.5 µM (active) in [9], 91.5 µM (active) in assay [5] and 76.9 µM (active) in assay [6].

Regarding `CCCCOC(=O)c1ccccc1C(=O)OCCCC`, the AC50 in [1] was 56 µM (active); in assay [9] it was 24.6 µM (active); in assay [5], 77.2 µM (active); in assay [6], 66.1 µM (active). The result in assay [7], in assay [2] and in assay [3] was inactive.

For `CCCCC(CC)COC(=O)c1ccccc1C(=O)OCC(CC)CCCC` (stereo not given), the AC50 in assay [1] was 30.9 µM (active); in assay [9], 16.1 µM (active); in assay [5] it was 50 µM (active); in assay [6], 61.8 µM (active). For the same molecule, the result in assay [7], in assay [2], in assay [10] and in assay [4] was inactive.

As for `COc1ccc(C(c2ccc(OC)cc2)C(Cl)(Cl)Cl)cc1`, the result in assay [1], in assay [2], in assay [10] and in assay [11] was inactive. The AC50 is 1.08 µM (active) in assay [9], 1.09 µM (active) in assay [4], 80.8 µM (active) in assay [5] and 76.7 µM (active) in assay [6].

In the case of `N#CC(CCc1ccc(Cl)cc1)(Cn1cncn1)c1ccccc1` (stereo not given), the molecule was classed as inactive in assay [7] and in assay [2]. The half-maximal activity concentration (AC50) was 50 µM (active) in assay [5] and 25.7 µM (active) in assay [6].

On to `Cc1ccc(-c2c(Cl)nc(C#N)n2S(=O)(=O)N(C)C)cc1`, for which the AC50 in assay [2] is 2.27 µM (active); in assay [5] it was 19.2 µM (active); in [6], 16.1 µM (active).

With `N#Cc1cc(Br)c(O)c(Br)c1`, the results for the AC50 in assay [2], in [5] and in assay [6] were 23.8 µM (active), 59.6 µM (active) and 52.1 µM (active), respectively.

For `CC(C)C1(C)N=C(c2nc3ccccc3cc2C(=O)O)NC1=O` (stereo not given), the outcome in assay [2] and in assay [6] was inactive.

In the case of `CCOc1cc(Oc2ccc(C(F)(F)F)cc2Cl)ccc1[N+](=O)[O-]`, the result in assay [7] and in assay [2] was inactive. The concentration at half-maximal activity (AC50) was 22.8 µM (active) in assay [5] and 12.9 µM (active) in assay [6].

Turning to `CCCN(CCC)c1c([N+](=O)[O-])cc(S(N)(=O)=O)cc1[N+](=O)[O-]`, the outcome in assay [2], in assay [8], in assay [10] and in assay [11] was inactive. Moreover, the figures for the AC50 in [3], in assay [9] and in assay [4] were 59.5 µM (active), 14.2 µM (active) and 11.2 µM (active), respectively.

Regarding `O=C(Nc1ccccc1)Nc1ccnc(Cl)c1`, the values for the AC50 in [2], in assay [5] and in assay [6] were 38.6 µM (active), 39.1 µM (active) and 30.8 µM (active), respectively. Further, in assay [8], the outcome was inactive.

`COC(=O)C=C(C)OP(=O)(OC)OC`: the result in assay [2] and in assay [8] was inactive. Further, the AC50 in [5] is 29.8 µM (active); in [6], 19 µM (active).

`COc1cnc(OC)n2nc(NS(=O)(=O)c3c(OCC(F)F)cccc3C(F)(F)F)nc12`: the molecule was classed as inactive in assay [2], in assay [5] and in assay [6].
